{"source": "PubChem BioAssay AID1345082", "about": "(National Center for Advancing Translational Sciences (NCATS), 2018)", "note": "Among all 94,000 compounds or so, about 4,000 (4.3%) were called active. Another 29% or so got no clear call; they are omitted. Shown is part of a subset that was picked to be rich in actives. Unmarked numbers belong to inactive results. Calls come from the whole dose curve; as a rule, active = well fitted inhibition curve with a large enough effect; inconclusive = small, poorly fitted or top-dose-only effect; inactive = no such curve, though single readings can be large or run the other way. % is set by controls: 0 for no effect and ±100 for the full control effect; potency is the fitted concentration of half-maximal effect."}
{"assay": "Cytotoxic Profiling in NIH 3T3 Cell Line of Diverse Libraries Using Quantitative High-Throughput Screening; note: nearly all actives have a fitted effect of over 55% in size", "conditions": "NIH 3T3 viability, CellTiter-Glo ATP luminescence, 48-72 h; series mostly up to 96.7 µM; activity change, negative = cytotoxicity: at the top concentration", "how_it_was_run": "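Cells were seeded at 400 per well, treated with pin-transferred compound, and kept 48 or 72 hr at 37 °C before CellTiter-Glo addition and luminescence imaging of cellular ATP.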"}
{"smiles": "O=C(Cc1cccnc1)N1CCCC(c2nc(CCOCC3CCCC3)no2)C1", "note": "(configuration not stated)", "activity change, negative = cytotoxicity": "-8.29%"}
{"smiles": "CCN1CCc2[nH]cnc2C12CCN(C(=O)C1CCc3ccccc3C1)CC2", "note": "(configuration not stated)", "activity change, negative = cytotoxicity": "-24.9%"}
{"smiles": "COC(=O)[C@@H]1C[C@@H](NC(=O)c2ccc(-c3nnn(C)n3)cc2)CN1C", "outcome": "inactive"}
{"smiles": "O=C(NCc1ccc2c(c1)OCO2)c1noc(-c2ccc(F)cc2)n1", "outcome": "inactive"}
{"smiles": "COc1ccc(CC(=O)NC[C@@H]2C=C(C)[C@H](Cc3nc4ccncc4[nH]3)C[C@H]2C(C)C)cc1", "activity change, negative = cytotoxicity": "-26.3%"}
{"smiles": "C1CCC(COCCc2noc(C3CNC3)n2)C1", "Potency": "7.94 µM (active)"}
{"smiles": "CCn1cc(S(=O)(=O)N2CC[C@H](CNC(C)=O)[C@H](N(C)C)C2)cn1", "activity change, negative = cytotoxicity": "-3.26%"}
{"smiles": "CC(=O)NC1CC2(CCN(C(=O)Cc3c[nH]c4ccccc34)CC2)c2ccccc21", "note": "(configuration not stated)", "activity change, negative = cytotoxicity": "-2.64%"}
{"smiles": "CCOC(=O)C1=CN(CC(=O)NCCc2ccc(Cl)cc2)S(=O)(=O)N=C1C", "activity change, negative = cytotoxicity": "-14.8%"}
{"smiles": "COc1nccnc1NC1CCN(C(=O)CCc2ccccc2)CC1", "activity change, negative = cytotoxicity": "-22.2%"}
{"smiles": "Cc1cc(C(=O)NCC2(COc3cccnc3)C[C@@H](O)[C@@H](O)C2)n(C)n1", "note": "(some centres not stated)", "activity change, negative = cytotoxicity": "-25.3% [at 174 µM]"}
{"smiles": "COc1ccc(N2CCN(C3CCCN(CC(=O)N(C)C(C)C)C3)CC2)cc1", "note": "(configuration not stated)", "activity change, negative = cytotoxicity": "-1.05%"}
{"smiles": "CCc1nc2c(c(-c3ccc(OC)cc3)n1)CCN(CC1CCCCC1)CC2", "activity change, negative = cytotoxicity": "-2.8%"}
{"smiles": "COc1cccc(NC(=O)c2ccc3c(c2)NC(C)(COc2ccccc2)CO3)c1", "note": "(configuration not stated)", "Potency": "39.8 µM (active)"}
{"smiles": "Cc1nc(C(C)C)ncc1C(=O)N1CCN(C)C2(CCNC(=O)CC2)C1", "note": "(configuration not stated)", "activity change, negative = cytotoxicity": "3.15%"}
{"smiles": "Cc1ccc(-c2noc([C@@H]3Cc4nc[nH]c4CN3Cc3cccc(C#N)c3)n2)cc1", "Potency": "100 µM (active)"}
{"smiles": "Cc1noc2c(N3CC[S+](=O)([O-])CC3)cc(-c3ccc(Cl)cc3)nc12", "Potency": "10 µM (active)"}
{"smiles": "O=C(c1ccsc1)N1CCCCCC1c1nnc(-c2ccccc2)o1", "note": "(configuration not stated)", "activity change, negative = cytotoxicity": "-20.9%"}
{"smiles": "Cc1nc(C(=O)N2CC[C@H](NS(=O)(=O)c3cccs3)C[C@H]2C(=O)N[C@H](Cc2c[nH]c3ccccc23)C(N)=O)cs1", "activity change, negative = cytotoxicity": "2.43%"}
{"smiles": "COc1ccccc1-c1cc(C(=O)N(C)C)nc2c1cnn2C", "outcome": "inactive"}
{"smiles": "Cc1nc2c(c(-c3ccc(Cl)cc3)n1)CCN([S+](=O)([O-])c1c(C)noc1C)CC2", "activity change, negative = cytotoxicity": "-12.1%"}
{"smiles": "Cn1cc(CN2CC[C@H](c3nnc(-c4cccnc4)o3)C2)c2ccccc21", "activity change, negative = cytotoxicity": "-9.9% [at 138 µM]"}
{"smiles": "COc1ccc(CN2C(=O)CO[C@H]3CN(C(=O)C4CC4)C[C@H]32)cc1", "outcome": "inactive [at 174 µM]"}
{"smiles": "COc1ccc(-c2cccc(C(=O)NC3CC3)c2)nn1", "activity change, negative = cytotoxicity": "-28.6% [at 138 µM]"}
{"smiles": "Cc1ccc(-c2cc(N3CCC(CNC(=O)c4ccc(N(C)C)cc4)CC3)n[nH]2)cc1", "activity change, negative = cytotoxicity": "-29.1%"}
{"smiles": "Cc1cccc(S(=O)(=O)N2CCC(n3cnnc3C(C)C)CC2)c1", "activity change, negative = cytotoxicity": "-17.6%"}
{"smiles": "Cc1ccc(NC(=O)[C@@H]2CNC[C@H](C(=O)NCc3ccccn3)C2)cn1", "outcome": "inactive"}
{"smiles": "O=C(Nc1cccc(Cl)c1)[C@@H]1C[C@H](c2ccc(F)cc2)N([S+](=O)([O-])C2CC2)C1", "Potency": "79.4 µM (active)"}
{"smiles": "O=C1CC2(CCN(C(=O)C3CCN(C(=O)c4ccccc4Cl)CC3)CC2)Oc2ccccc2N1", "activity change, negative = cytotoxicity": "-8.99%"}
{"smiles": "O=C(Cn1nc(-c2ccco2)ccc1=O)NC1CCCc2c1[nH]c1c(Cl)cccc21", "note": "(configuration not stated)", "activity change, negative = cytotoxicity": "-2.22%"}
{"smiles": "O=C(NC1CCN(c2cc(-c3ccccc3)[nH]n2)CC1)c1cccs1", "activity change, negative = cytotoxicity": "-27.8%"}
{"smiles": "O=c1[nH]c(N2CCOCC2)nc2c1CCN(Cc1cccc(F)c1)CC2", "activity change, negative = cytotoxicity": "4.36%"}
{"smiles": "Cc1nc2cnccn2c1C(=O)NC1CCCC1", "activity change, negative = cytotoxicity": "-26.7% [at 138 µM]"}
{"smiles": "CC(C)CCNC(=O)c1cnc2c(c1)N(Cc1ccccc1)CCC2", "Potency": "79.4 µM (active)"}
{"smiles": "COCCNC(=O)[C@@H]1CCC[C@@H](NCc2ccc(F)cc2)CN(C)C(=O)C1", "activity change, negative = cytotoxicity": "-11.3% [at 174 µM]"}
{"smiles": "O=C1Nc2ccc(-c3ccccc3F)cc2C(=O)N2CCN(C(=O)c3cccs3)C[C@H]12", "activity change, negative = cytotoxicity": "-25.5%"}
{"smiles": "COc1ccc(C(=O)Nc2cccc(-c3nnc4n3CCCC4)c2)cc1", "activity change, negative = cytotoxicity": "-23.6%"}
{"smiles": "COCC(=O)N(C1CCOCC1)C1CCN(S(=O)(=O)c2ccccc2)CC1", "activity change, negative = cytotoxicity": "-10.5%"}
{"smiles": "CN1C[C@@H](NC(=O)c2ccc(C#N)cc2)C[C@H]1c1nc(-c2ccc(OC(F)(F)F)cc2)no1", "Potency": "39.8 µM (active)"}
{"smiles": "O=C(Cc1ccc(F)cc1)N1CCOCC2(CN(Cc3ccccc3)C2)C1", "Potency": "35.5 µM (active)"}
{"smiles": "COc1cccc(-c2cccc(C(=O)N3CCCC3C(=O)NCC3CC3)c2)c1", "note": "(configuration not stated)", "activity change, negative = cytotoxicity": "-10.9%"}
{"smiles": "Cn1c(=O)n(C)c2cc(S(=O)(=O)N[C@@H]3CCOC[C@H]3O)ccc21", "activity change, negative = cytotoxicity": "4.94%"}
{"smiles": "CC(=O)N1CCCC1C(=O)N1CCC(c2ccccc2)CC1", "note": "(configuration not stated)", "activity change, negative = cytotoxicity": "2.07% [at 138 µM]"}
{"smiles": "COc1ccc(-c2ccccc2C(=O)N2CCC(NC(=O)Cc3ccc(F)cc3)CC2)nn1", "activity change, negative = cytotoxicity": "-4.48%"}
{"smiles": "O=C1CCN(C(=O)c2ccc3ccccc3n2)CCCCCCN1", "activity change, negative = cytotoxicity": "-19.4%"}
{"smiles": "O=C(NC1CCCCC1)N1CCCCCC1c1nc(-c2cccnc2)no1", "note": "(configuration not stated)", "activity change, negative = cytotoxicity": "-26.4%"}
{"smiles": "CS(=O)(=O)N1Cc2ccccc2CC2(CCN(Cc3ccncc3)C2)C1", "note": "(configuration not stated)", "activity change, negative = cytotoxicity": "-28.9%"}
